Screening data from PubChem.
BRCT inh green: qHTS Assay for Inhibitors of BRCT-Phosphoprotein Interaction (Green Fluorophore). Breast cancer type 1 susceptibility protein (Homo sapiens), P38398. BRCA1 BRCT-phosphopeptide binding, green fluorescence polarization. Potency, µM (series often up to 76.9 µM), actives largely listed as inhibitors. actives 0.05% (n = 75,000)
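Compounds were incubated for 12 min at room temperature with a complex of 100 nM fluorescein-tagged pBACH1 decapeptide and 250 nM His-tagged BRCT protein. Buffer was phosphate pH 7.3 with EDTA, DTT and Tween 20. Disruption of binding lowers the polarization signal.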
BRCT inh red: qHTS Assay for Inhibitors of BRCT-Phosphoprotein Interaction (Red Fluorophore); Breast cancer type 1 susceptibility protein (Homo sapiens), P38398; BRCT-phosphopeptide binding, red fluorescence polarization; Potency, µM (series often up to 76.9 µM), actives largely listed as inhibitors; actives 0.03% (n = 75,000)
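Fluorescence polarization: 100 nM His-tagged BRCA1 BRCT with 100 nM TAMRA-labelled phospho-BACH1 decapeptide, phosphate buffer pH 7.3 with 150 mM NaCl, DTT, 0.01% Tween 20; 12 min RT. Binding inhibition seen as FP decrease.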
ERK AVP block: qHTS Assay for Inhibitors of the ERK Signaling Pathway using a Homogeneous Screening Assay | actives 0.99% (n = 72,000) | AID 995, 2007 | HEK293-V1b, vasopressin-stimulated pERK AlphaScreen | Potency, µM (titrated, usually from 57.5 µM), usual class: inhibitors; also: nearly all actives have a fitted effect of over 55% in size
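HEK293 cells stably expressing V1b receptor, preincubated 30 min at 37 °C with compound, then stimulated 5 min with 25 nM vasopressin. Phospho-ERK by AlphaScreen SureFire after 5 h RT; normalized to DMSO and vasopressin; AC50 by Hill fit.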
ALOX15 inhib: qHTS Assay for Inhibitors of 15-hLO (15-human lipoxygenase); Potency, µM (top dose mostly 57.1 µM), actives largely listed as inhibitors; actives 1.4% (n = 74,000); purified 15hLO-1, xylenol orange hydroperoxide absorbance; AID 887, 2007; also: nearly all actives have a fitted effect of over 55% in size
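Compounds were preincubated 15 min at room temperature with 40 nM purified human enzyme (25 mM Hepes pH 7.5, 0.01% Triton X-100); 50 uM arachidonic acid reacted 6 min. Fe-xylenol orange detection, 30 min, absorbance ratio 573/405 nm.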
YjeE inh: qHTS Assay for Inhibitors of YjeE; actives 0.05% (n = 71,000); Potency, µM; purified YjeE enzyme, qHTS inhibition assay; AID 605, 2007; tRNA threonylcarbamoyladenosine biosynthesis protein TsaE (Escherichia coli (strain …
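Purified YjeE (10 uM) with BODIPY Texas Red-labeled ADP probe (2 uM); compounds pin-transferred, 15 min at room temperature. Binding inhibition read as decreased fluorescence polarization; ADP titration as control.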
Pol III holo inh: qHTS Assay for Inhibitors of DNA Polymerase III Holoenzyme System; reconstituted DNA polymerase III holoenzyme replication, biochemical; actives 0.25% (n = 71,000); Potency, µM (top dose mostly 57.1 µM); AID 603, 2007
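Reconstituted *E. coli* holoenzyme (0.35 nM Pol III, 1 nM beta, 154 nM SSB, 2 nM primase) was preincubated with compound for 15 min at RT. Synthesis on 1.4 nM ssM13Gori ran 35 min, then was stopped with PicoGreen/EDTA and read as dsDNA fluorescence.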
Each line names hits and unclear results; the compound was inactive in the other large screens; ! = not confirmed by another sample. Compounds with a hit are over-represented: about 2.4% of the library has one in this group of screens. Calls follow the shape of the dose curve; as a rule, active = well fitted curve in the direction sought with a large enough effect; inconclusive = small, poorly fitted or top-dose-only effect, or another doubt; inactive = no such curve, though single readings can be large; an effect the other way counts as inactive or inconclusive.

COC(=O)c1ccc(C(NC(=O)OCc2ccccc2)/C(C)=C/[C@@H](C)C(=O)NCc2nn(-c3ccccc3)nc2C)cc1 (some centres undefined)	none
CCOC(=O)c1ccc(NC(=O)COc2ccc(-n3cnnn3)cc2)cc1	none
N#CC1=C(N)OC2=C(C(=O)CCC2)C12CCN(C(=O)OCc1ccccc1)CC2	ALOX15 inhib 25µM
O=C1c2ccccc2-c2ccc(N(Cc3ccc(Br)cc3)Cc3ccc(Br)cc3)cc21	ERK AVP block 4µM
CS(=O)(=O)N1CCC2(CC1)CN(C(=O)Nc1ccccc1)C2	ALOX15 inhib 0.5µM
O=c1oc2c(O)c(O)cc3c(=O)oc4c(O)c(O)cc1c4c23	ERK AVP block 20µM!, ALOX15 inhib inconclusive, Pol III holo inh 0.005µM
CN(C)CCNc1ccccn1	none
O=c1oc2ccccc2c2oc3cc(O)c(O)cc3c12	none (no result: ALOX15 inhib, YjeE inh, Pol III holo inh)
Nc1nccs1	none
COc1cccc(NC(=O)CN2C(=O)COc3ccc(Cl)cc32)c1	ALOX15 inhib inconclusive (no result: ERK AVP block)
CNCC[C@H](Oc1ccccc1OC)c1ccccc1	none
S=c1ccss1	ALOX15 inhib 7.9µM (no result: YjeE inh, Pol III holo inh)
Cc1ccc(-n2c(N)c(-c3nc4ccccc4n3C)sc2=S)cc1	ALOX15 inhib 3.2µM
Cc1cc(C(=O)CSc2nncs2)c(C)n1-c1ccc2c(c1)OCO2	ERK AVP block 32µM
OCc1cn(-c2ccccc2)nc1-c1ccc2c(c1)OCCO2	ERK AVP block 25µM
CO[C@@H]1COC(=O)[C@@H](C)NC(=O)C/C=C\[C@@H](C)[C@H](NS(=O)(=O)c2ccc(C)cc2)COC(=O)[C@H](C)NC(=O)C/C=C\[C@H]1C	none (no result: YjeE inh, Pol III holo inh)
N#CCSc1nc2cc(C(=O)N3CCC(C(N)=O)CC3)ccc2c2nc3ccccc3n12	ERK AVP block 20µM
COc1ccc(S(=O)(=O)N2CCN(c3ccccn3)CC2)cc1OC	none
CC1(C)Oc2cc3c(cc2O1)OC(C)(C)O3	none (no result: YjeE inh, Pol III holo inh)
CCc1cc2c3c(c(=O)oc2cc1O)CCCC3	none
COc1cc2c(cc1OC)-c1cc3nc4ccccc4nc3n1C(C)(C)C2	ALOX15 inhib 13µM
Cc1c2cc[n+](CCN3CCCCC3)cc2c(C)c2c1[nH]c1ccc(O)cc12	Pol III holo inh 2.5µM
C=Cc1ccccc1Cl	none
Cc1cc(-c2cc(C)c(O)c(C(C)(C)C)c2)cc(C(C)(C)C)c1O	none
COc1ccccc1N1CCN(S(=O)(=O)CC23CCC(CC2=O)C3(C)C)CC1 (centres undefined)	none
O=c1cc(-c2ccccc2)oc2cc(O)cc(O)c12	ERK AVP block inconclusive
COCCNC(=O)[C@@]1(Cc2ccccc2)C=C[C@@H](C)N1C(=O)OC	none
COc1ccc(-c2cc(N)n(S(=O)(=O)c3c(F)c(F)c(F)c(F)c3F)n2)cc1OC	ERK AVP block 5µM
Cc1noc(C)c1-c1cncnc1Nc1ccccc1	ERK AVP block inconclusive, ALOX15 inhib inconclusive
O=C(Cc1cccs1)Nc1nc(-c2ccccc2)cs1	ERK AVP block 10µM
CN[C@H]1[C@@H](O)[C@@H](NC)[C@@H]2O[C@@]3(O)C(=O)C[C@@H](C)O[C@H]3O[C@H]2[C@H]1O	none
N#CC(c1nc2ccccc2nc1N1CCCC1)S(=O)(=O)c1ccccc1 (centres undefined)	ALOX15 inhib inconclusive (no result: ERK AVP block, YjeE inh, Pol III holo inh)
O=C(CCCCCNc1nc(=S)[nH]c2ccccc12)N1CCN(c2ccccn2)CC1	ERK AVP block 13µM
COc1cc2cc3c4cc(OC)c(OC)cc4cc[n+]3c(C)c2cc1OC	ERK AVP block inconclusive, Pol III holo inh 13µM
Nc1nc(-c2ccc3ccccc3c2)cc(-c2cc(-c3ccc4ccccc4c3)nc(N)n2)n1	none
CCOc1ccc2nc(NC(=O)C(NS(=O)(=O)c3cccs3)C(C)C)sc2c1 (centres undefined)	none
CCOc1ccc(-c2nc(-c3ccccc3)no2)cc1OCC	none
COc1ccccc1C1CC(=O)Nc2cc3c(cc21)OCCO3 (centres undefined)	none
CCNc1ncc2nc(-c3ccc(Cl)cc3)c(=O)n(-c3ccccc3)c2n1	none
CCCn1c(-c2ccc(F)cc2)nc2c(NC3CCN(Cc4ccccc4)CC3)nc(C)nc21	ALOX15 inhib 20µM
O=c1cc(-c2ccc(O)cc2)oc2cc(O)cc(O)c12	ERK AVP block inconclusive, ALOX15 inhib 5µM!
CCN(CC)CCCn1c(-c2ccccc2)nc2c(NCc3ccccc3)nc(C)nc21	none
O=C(O)c1ccccc1NCn1c(=S)sc2ccccc21	none
Cc1ccc(C)c(S(=O)(=O)C(C#N)c2nc3ccccc3nc2N2CCCC2)c1 (centres undefined)	ERK AVP block inconclusive, ALOX15 inhib 13µM
Nc1nnc(N2CCCCC2)s1	none
CCOc1cccc(C=Nc2cc(C)cc(C)c2O)c1O	ALOX15 inhib 10µM
COCCNC(=O)CSc1nc2ccc(N3CCOCC3)cc2c(=O)n1CCc1ccccc1	none
CCC(=O)c1ccc(OCC(=O)Nc2nn3cnnc3s2)cc1	ERK AVP block 32µM
CCOC(=O)c1ccc(NC(=O)NC2CCN(CC(=O)NCc3ccc4c(c3)OCO4)CC2)cc1	none
Cc1nc(NCc2ccc3c(c2)OCO3)c2oc3ccccc3c2n1	ERK AVP block inconclusive
CN1/C(=C/C=N/n2cnnc2)C(C)(C)c2ccccc21	ERK AVP block inconclusive, ALOX15 inhib 25µM
C=CC(C)(O)CCCC(C)CCCC(C)CCCC(C)C (centres undefined)	ALOX15 inhib 10µM
CCOc1ccc(NC2=NC(C(=O)NCc3ccccc3)CC(=O)N2)cc1 (centres undefined)	none
N#CC1=C(N)Oc2n[nH]c(-c3ccc(F)cc3)c2C1c1cccnc1 (centres undefined)	ERK AVP block 16µM
